In all, about 13,000 compounds were measured (“IFI”: median about 4, highest 2% from about 17 on). The sample holds the highest values, similar compounds and a random draw of the others, so the mix is not that of the screen.
experiment: GSK_TCMDC: Inhibition Frequency Index (IFI). The number of non-kinase HTS assays where a compound showed > 50 % inhibition, expressed as a percentage of the number of such assays in which the compound was tested; format: functional

Row | Structure (SMILES) | IFI
1 | CC1(CCc2ccccc2)N=C(N)N(Cc2ccccc2)C(=O)C1c1ccc(Cl)c(Cl)c1 (stereo not drawn) | 19.2%
2 | O=C(Nc1cccc(C(F)(F)F)c1)c1cccc2nc(C(F)(F)F)[nH]c12 | 16.4%
3 | Cc1cccc2nc(-c3ccc(-c4ccc(CNCc5ccc(CN)cc5)cc4)s3)[nH]c12 | 11.9%
4 | N=C(N)Nc1ccc(OCCCCCOc2ccc(NC(=N)N)cc2)cc1 | 3.13%
5 | O=C(NCCCCN1CCC(c2ccc3ccccc3c2O)CC1)c1ccc(-c2ccc(Cl)cc2)cc1 | 15.1%
6 | Cc1nc(-c2ccc(-c3ccc(NC(=O)c4coc5ccc(N6CC(C)N(C)C(C)C6)cc45)cc3)c(C)c2)no1 (stereo not drawn) | 4.08%
7 | c1ccc2c(NCCCCCCNc3ccnc4ccccc34)ccnc2c1 | 4.55%
8 | N#Cc1cccc(Nc2nccc(NCC(O)c3ccc(C(F)(F)F)cc3)n2)c1 (stereo not drawn) | 20.4%
9 | OCC1CCN(Cc2ccc(-c3ccc(-c4nc5cc(F)ccc5[nH]4)cc3)cc2)CC1 | 2.94%
10 | CCC[C@@H]([C@@H](CC1CCCCC1)C(=O)N[C@H](C(=O)Nc1nccc(N)n1)C(C)(C)C)N(O)C=O | 2.86%
11 | O=C(Nc1ccc(-c2cccc(-c3nc4cc(C(F)(F)F)ccc4[nH]3)c2)cc1)c1ccncc1 | 6.42%
12 | COCCN1CCN(Cc2ccc(-c3ccc(-c4nc5cc(F)ccc5[nH]4)cc3)cc2)CC1 | 4.9%
13 | CC(C)(CNCc1cccc(Oc2cccc(C(F)(F)F)c2)c1)c1nc(-c2ccnc(N)n2)c(-c2ccc(Cl)c(O)c2)[nH]1 | 4.35%
14 | CCOC(=O)c1cc(C(=O)NCCCCN2CCC(c3cn(C)c4ccccc34)CC2)ccc1-c1ccc(C(F)(F)F)cc1 | 5.31%
15 | Nc1ccc(-c2nc3cc(C4=N[C@H]5CCCC[C@H]5N4)ccc3o2)cc1[N+](=O)[O-] | 1.41%
16 | O=C(NC1CCN(CC2(c3ccccc3F)CCCC2)CC1)c1cc[nH]n1 | 0%
17 | Clc1ccc(Nc2nc3ccc(Cl)cc3nc2Nc2ccc(Cl)cc2)cc1 | 10.1%
18 | CCN(CC)CCn1c(=N)n(CC(O)c2ccc(Cl)c(Cl)c2)c2ccccc21 (stereo not drawn) | 6.52%
19 | CC(=O)Nc1cccc(Nc2nccc(Nc3ccc(Oc4ccccc4)cc3)n2)c1 | 4.96%
20 | COc1cccc2c(N/N=C/c3ccccc3[N+](=O)[O-])ccnc12 | 3.62%
21 | CC(C)c1ccc(NC(=O)NCC2CCCN(CCCCCNC(=O)/C=C/c3ccc(Cl)c(Cl)c3)C2)cc1 (stereo not drawn) | 12.1%
22 | Fc1ccc2[nH]c3c(NCCCN4CCOCC4)ncnc3c2c1 | 0%
23 | COc1ccc(NC(=O)c2ccc(-c3ccc(-c4cccnc4)cc3)c(C)c2)cc1OCCN(C)C | 6.9%
24 | COc1cc2nc(-c3ccc(Br)cc3)cc(N)c2cc1OC | 11.1%
25 | CCn1c(-c2nonc2N)nc2c(-c3ccc(CO)o3)ncc(OCCCN)c21 | 15.4%

Row | Structure (SMILES) | IFI
26 | Cc1cc(OCCCNc2nc(NCCc3ccc(O)cc3)nc(N3CCNCC3)n2)c(Cl)c(C)c1Cl | 18.5%
27 | COc1cc(NCC(O)CNc2cc(OC)c3ccccc3n2)nc2ccccc12 | 8.51%
28 | COc1cc2ccccc2c(OC)c1CNCCCCCCNCc1c(OC)cc2ccccc2c1OC | 12.9%
29 | C[C@@H](C(N)=O)N1CCCCC1c1ccc(OCc2cccc(F)c2)cc1 (stereo partly drawn) | 33.8%
30 | CC(=O)Nc1cc(C(=O)Nc2cccc(-c3cccc(-c4nc5cccc(C)c5[nH]4)c3)c2)ccc1C | 5.88%
31 | CC(C)(C)c1ccc(NC(=O)c2cccc(CN3CCCN(Cc4cccc(Cl)c4)CC3)c2)cc1 | 7.86%
32 | COc1c(C2CCN(CCN3CCC(CNC(=O)c4ccc(-c5ccc(C#N)cc5)cc4)CC3)CC2)ccc2c1CCCC2 | 16.2%
33 | CCN(CC)/C(=N/C(=N)NCc1cccc(Cl)c1)NCCCCCCN/C(=N\C(=N)NCc1cccc(Cl)c1)N(CC)CC | 13.8%
34 | CCCNS(=O)(=O)c1ccc(NC(=O)C(C)Oc2ccc([N+](=O)[O-])cc2)cc1 (stereo not drawn) | 17.5%
35 | COc1cc2nc(N3CCC(CNCc4ccc(-c5ccc(C(F)(F)F)cc5)cc4)CC3)nc(N)c2cc1OC | 17.1%
36 | NC1=NC2(CCCCC2)N(OCCCCCCCCNc2nc(N)nc(N)n2)C(N)=N1 | 1.44%
37 | CC(Cc1ccc(OCCN2CCN(c3ccccc3)CC2)cc1)NCC(O)c1cccc(Cl)c1F (stereo not drawn) | 12%
38 | Cc1cccc(N2CCN(C3CCC(NC(=O)c4cc5ccccc5[nH]4)CC3)CC2)c1C (stereo not drawn) | 22.9%
39 | Cc1ccc2[nH]c(-c3ccccc3)cc(=NN=Cc3cccnc3)c2c1 | 1.52%
40 | COc1ccc(/N=C(\N)Nc2ccccc2)nc1Cc1ccccc1 | 30.2%
41 | O=[N+]([O-])c1ccc2nc(Nc3cccc(C(F)(F)F)c3)c(Nc3cccc(C(F)(F)F)c3)nc2c1 | 5.88%
42 | CC1(C)N=C(N)N=C(Nc2ccc(Cl)cc2)N1 | 0.76%
43 | CCN(CC)c1ccc(C(c2ccc(N(CC)CC)cc2)c2ccc([N+](=O)[O-])cc2)cc1 | 4.35%
44 | CCn1c(-c2nonc2N)nc2c(-c3cccc(NC(=O)Nc4cccc(C(F)(F)F)c4)c3)ncc(OCCCN)c21 | 14.6%
45 | O=C(Nc1cccc(C(F)(F)F)c1)Nc1ccc(Cl)c(C(F)(F)F)c1 | 16.7%
46 | Clc1ccc(CNc2ccnc(NCc3cccnc3N3CCCC3)n2)c(Cl)c1 | 16.7%
47 | CC(C)Oc1cc2c(cc1NS(=O)(=O)c1ccc(-c3ccc(Cl)cc3)cc1)CCN(C)CC2 | 12.4%
48 | Nc1nc(N)c2cc(NC(=O)c3ccc(Cl)c(Cl)c3)ccc2n1 | 15.9%
49 | Oc1ccc(CCNc2nc(NCc3ccc4cc(Cl)ccc4c3)nc(N3CCNCC3)n2)cc1 | 17.2%
50 | CCCCCNC(=N)c1ccc(OCCCCCOc2ccc(C(=N)NCCCCC)cc2)cc1 | 5%

Row | Structure (SMILES) | IFI
51 | Nc1nccc2ccc(-c3ccc(Oc4ccccc4)cc3)cc12 | 20.7%
52 | Cc1ccc2c(c1)c(C1CCN(C(=O)c3ccc([N+](=O)[O-])o3)CC1)cn2C | 4.35%
53 | Cc1c(C)c2c(c(C)c1O)CC[C@](C)(C(=O)N1CCC(CCN3CCC(c4c[nH]c5ccccc45)CC3)CC1)O2 | 5.88%
54 | Oc1ccc(CCCNc2nc(NCc3ccccc3-c3ccccc3)nc(NC3CCNCC3)n2)cc1 | 15.2%
55 | CS(=O)(=O)c1ccc2[nH]c(-c3cc(-c4cccc(F)c4)cnc3N)nc2c1 | 6.45%
56 | N#Cc1cccc(CN2CCCN(Cc3ccc(C(=O)Nc4ccc(Cl)cc4)cc3)CC2)c1 | 7.87%
57 | Cn1ncc2ccc(Nc3nccc(-c4ccc5c(c4)c(N)nn5C)n3)cc21 | 17.8%
58 | CCN1CCC(N(Cc2ccc(-c3ccc(C(F)(F)F)cc3)cc2)C(=O)Cn2c(SCc3cccc(F)c3F)cc(=O)c3ccccc32)C1 (stereo not drawn) | 7.14%
59 | CCOc1ccc2c(=NN=Cc3ccccc3OC)cc(C)[nH]c2c1 | 3.62%
60 | COc1ccc(CNCc2ccc(-c3ccc(-c4nc5cc(F)ccc5[nH]4)cc3)cc2)cc1 | 13.1%
61 | Cc1ccc(C(C(=O)Nc2ccc(N3CCNCC3)c(Cl)c2)c2ccccc2)cc1 (stereo not drawn) | 18.6%
62 | CC(C)Cc1cn(-c2nc(C(=N)N)cs2)c2cc(Cl)ccc12 | 23.9%
63 | COc1ccc2[nH]ccc(=NN=Cc3ccc(F)cc3)c2c1 | 2.22%
64 | O=C(/C=C/c1ccc(C(F)(F)F)cc1)NCCCCCN1CCCN(C(=O)Nc2ccc(Cl)c(C(F)(F)F)c2)CC1 | 18.8%
65 | NC1=NC2(CCCCC2)N(OCCCCCCN2C(=O)c3ccccc3C2=O)C(N)=N1 | 1.43%
66 | CCCc1ccc(S(=O)(=O)Nc2ccc3c(c2)CCC3)cc1 | 2.26%
67 | NC(=O)c1ccccc1Nc1nc(Nc2cc[nH]n2)ncc1Cl | 0%
68 | COc1ccc(-c2cc(C(=O)N[C@@H](CC3CCCCC3)C(=O)NCCN3CCCC3)ccc2O)cc1 | 3.45%
69 | Oc1ccc(CCNc2nc(NCc3ccccc3-c3cccc(Cl)c3)nc(N3CCNCC3)n2)cc1 | 15.4%
70 | CC1(C)NC(=N)NC(=N)N1OCC=Cc1ccccc1 | 3.57%
71 | CCc1cn(CCc2ccccc2)c2ccc(C(=O)N[C@@H](Cc3ccccc3)[C@H](O)CNC(C)(C)CCCC(C)C)cc12 | 8.7%
72 | c1cc(CN2CCCCC2)cc(-c2ccc(-c3nc4ccccc4[nH]3)s2)c1 | 2.86%
73 | CN(C)/C(=N/C(=N)Nc1ccc(Cl)cc1)NCCCCCCN/C(=N\C(=N)Nc1ccc(Cl)cc1)N(C)C | 8.89%

Source: ChEMBL document CHEMBL1157539, “Thousands of chemical starting points for antimalarial lead identification” (Nature, 2010)
